# Rows were chosen to be rich in hits. Some 19% of all compounds tested hit in one or more screens of this group.
# Cycloheximide cs: counter-screen hit for Shiga toxin inhibitors, cycloheximide | actives 12% (n = 300,000) | cell reporter, cycloheximide protein synthesis inhibition counterscreen | max response, %; in the data active = max response mostly above about 13%, no sharp cut-off; inactive = mostly below about 14%; also: read at 38.3 µM for the half of the compounds with a filed dose
# Pf growth 96h: P. falciparum growth inhibition at 96 hour, primary screen for plastid delayed-death inhibitors; Potency, µM (top dose mostly 28.7 µM), hits mostly inhibitors; actives 6.9% (n = 320,000); P. falciparum luciferase reporter growth, 96 h; AID 504834
#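 Plates of compound plus infected erythrocytes (2% hematocrit, 0.05% parasitemia final) incubate 96 hours, 37 C, 5% CO2. Detection reagent added; reduced luminescence from the parasites' luciferase reporter flags inhibition.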
# Shiga inhibitor: inhibitors of Shiga toxin in Vero cells. Vero cells, Shiga toxin protein synthesis inhibition reporter. actives 9.2% (n = 290,000). AID 2315. inhibition, % at 38.7 µM; in the data active = inhibition mostly above about 28%, no sharp cut-off; inactive = mostly below about 43%
# Marburg entry inh: Marburg virus entry inhibition. Marburg virus pseudotyped entry inhibition, cell reporter. Potency, µM (highest dose often 37.8 µM), most hits filed as inhibitors. actives 1.8% (n = 300,000); calls by dose curve; tested in HEK293 cells
# Pf growth 48h: inhibits P. falciparum growth in the first generation, 48 h. AID 504832. P. falciparum luciferase growth in erythrocytes, 48 h. Potency, µM (highest dose often 28.7 µM), hits mostly inhibitors. actives 5.9% (n = 310,000)
#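 Luciferase-expressing parasites in RBCs, 2% Hct / 0.1% parasitemia final; RPMI 1640 + 0.5% Albumax; 37 C, 5% CO2, one generation; luminescence read-out, lower signal = inhibition.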
# LASV entry inh: blocks Lassa virus binding to or entry into cells; AID 540256; Lassa virus pseudotype entry inhibition, cell reporter; actives 1.2% (n = 300,000); Potency, µM (highest dose often 37.9 µM), most hits filed as inhibitors; calls by dose curve; tested in HEK293 cells; also: nearly all actives have a fitted effect of over 50% in size
# Hits are given with their value; - = inactive; ? = inconclusive; . = no result given; [ ] = another dose, or the depositor's remark. Unless noted, calls follow the shape of the dose curve; as a rule, active = well fitted inhibition curve with a large enough effect; inconclusive = small, poorly fitted or top-dose-only effect, or another doubt; inactive = no such curve, though single readings can be large or run the other way.
SMILES,Cycloheximide cs,Pf growth 96h,Shiga inhibitor,Marburg entry inh,Pf growth 48h,LASV entry inh
Cc1cc(C)nc(NS(=O)(=O)c2ccc(N/C=C/C(=O)c3ccc(Cl)cc3)cc2)n1,11,-,-,-,-,-
CC(=O)c1c(C)n(-c2ccc(C)cc2)c2ccc(OC(=O)COc3ccccc3)cc12,.,.,.,-,.,-
Cc1ccc(S(=O)(=O)N2CCCC(c3nnc4n3-c3ccccc3SC4)C2)cc1 (stereo not drawn),-,13µM,-,-,-,-
COc1ccc2nc(SCC(C)=O)c(C#N)cc2c1,36,-,116,?,-,5.6µM
COC(=O)c1ccc(NC(=O)CCc2c(C)nc3c(-c4ccccc4)c(C)nn3c2C)cc1,.,.,.,-,.,-
Cc1cc(C(=O)CSc2nnc(Nc3ccccc3)s2)c(C)n1CC1CCCO1 (stereo not drawn),-,-[5.75 µM],-,-,.,-
Cc1nn(-c2ccccc2)c(Cl)c1C(=O)OCC(=O)NCCc1ccccc1,-,?,-,11µM,-,?
O=C1NC2(CCCC2)C(=O)N1CC(=O)N(Cc1ccccc1)c1ccccc1,.,-,.,-,?,-
CCOC(=O)C1CCCN(C(=O)Cn2c(=O)cc(C)c3c(C)nn(C)c32)C1 (stereo not drawn),.,.,.,.,.,-
CN(C)c1ccc(/C=C(/C#N)C(=O)NCc2ccccc2)o1,59.4,-,-,-,-,-
O=C(Nc1ccc(Oc2ccccc2)cc1)C1CCCO1 (stereo not drawn),31,-,190,-,-,-
COC(=O)c1ccc(N2C(=O)CC(N(C)Cc3ccccc3)C2=O)cc1 (stereo not drawn),-,0.29µM,-,-,-,-
CCN(CC)C(=O)c1ccc2nc3ccccc3nc2c1,30,-,65,-,-,-
C=CCN(CC=C)C(=O)CN1C(=O)NC(C)(c2ccc3cc(OC)ccc3c2)C1=O (stereo not drawn),-,-,-,-,-,-
Cc1cc(OCc2cc(C(=O)N(Cc3nccn3C)C(C)C)no2)cc(C)c1Cl,26.2,14.7µM,55.4,?,-,-
O=C(O)COc1cccc(NC(=O)C2CCCO2)c1 (stereo not drawn),-,-,-,-,-,-
CCCCC(=O)NC(=S)Nc1cccc(C(=O)O)c1,-,?,60,-,-,-
COC(=O)c1ccc(/C=C/c2c(-c3ccsc3)sc3ccccc23)cc1,-,?,-,.,?,.
Cc1cc(C)nc(NC(=O)c2ccc(Cl)c(Cl)c2)n1,-,-,-,-,.,-
O=C(Nc1ccon1)c1cccn(Cc2ccccc2)c1=O,.,.,.,.,.,-
COc1ccc(OC)c(CCNC(=O)c2ccc3c(c2)N(Cc2ccc(F)cc2)CCS3)c1,-,?,-,.,?,.
COC(=O)Nc1ccc2c(c1)N(C(=O)CCN(C)C)c1ccccc1CC2,-,7.4µM,-,.,-,.
COC(=O)c1ccccc1NC(=O)NCc1ccccc1,-,-,-,.,?,.
Cc1nc2ccccc2n1CCCOc1ccccc1,21,?,47,?,-,?
CCOC(=O)c1sc(NC(=O)c2ccccc2OC)nc1C,24,-,69,.,-,.
SMILES,Cycloheximide cs,Pf growth 96h,Shiga inhibitor,Marburg entry inh,Pf growth 48h,LASV entry inh
CC[n+]1c(-c2ccc(C)cc2)csc1Nc1c(C)n(C)n(-c2ccccc2)c1=O,-,?,-,?,-,?
CCCCn1c(-c2ccc(OC)cc2)nc2c(=O)n(C)c(=O)[nH]c21,-,1.7µM,-,.,-[0.00184 µM],.
Cc1c(Cl)cccc1NC(=O)Cn1cccc1,-,-,-,-,-,?
CC(C)C(=O)Nc1nnc(CCc2ccccc2)s1,19,-,-,.,-[0.00184 µM],.
Cc1cc(/C=N/n2cnnc2)c(C)n1-c1ccc(OCc2ccc(Cl)cc2Cl)cc1,-,?,-,8.9µM,.,7.1µM
Cc1nn(CC(=O)NC2C(=O)N3C(C(=O)O)=C(CSc4nnnn4C)CSC23)cc1Br (stereo not drawn),-,-,-,-,-,-
CCCC(=O)Nc1ccc(-c2nc3cc(C)ccc3o2)cc1,31.4,.,70.3,-,-,?
O=C(c1ccco1)N1CCN(Cc2ccc(F)cc2Cl)CC1,49.9,-,.,-,?,-
COc1ccccc1N1CCN(/N=C/c2c(C)nn(-c3ccccc3)c2C)CC1,-,?,-,-,?,-
COc1cccc(OC)c1C(=O)Nc1cccc(NC(=O)c2cccs2)c1,-,?,-,.,-,.
CC(C)CNC(=O)c1ccccc1NC(=O)Nc1ccccc1,-,10µM,-,-,.,-
O=C(O)c1ccccc1SCc1csc(-c2ccccc2)n1,32,-,-,?,-,-
C=CCOC(=O)Nc1ccc(Cl)cc1NC(=O)OCC=C,-,.,-,?,-,-
CN(Cc1cccnc1)C(=O)c1cc(COc2ccc3c(c2)CCCC3)on1,70,-,82,?,?,?
COCc1cc(C)nc(SCC(=O)Nc2ccc3c(c2)OCCO3)c1C#N,11,-,-,.,-,.
CCc1nc(C)ccc1OC(=O)C12CC3CC(CC(C3)C1)C2,-,0.586µM,-,-,-,-
CCC(=O)Nc1c2c(nc3c1CCC3)CCCC2,-,2.1µM,-,-,-,-
CC1=C(C(=O)Nc2ccccc2C(=O)NCCCOC(C)C)SCCO1,-,4.1µM,-,.,-,.
Cc1cc2ncn(/N=C/c3ccc([N+](=O)[O-])o3)c2cc1C,-,4.7µM,-,?,?,-
CC(=O)Nc1ccc(NC(=O)CCOc2cc(C)ccc2C)cc1,-,-,-,-,-,-
COc1ccccc1C(=O)NNC(=O)c1csc(N2CCOCC2)n1,.,-,.,?,?,-
Cc1nc2cc(N3CCN(C)CC3)c(NC(=O)Cc3ccccc3)cc2c(=O)n1Cc1ccccc1,90,-,55,?,10µM,?
COCCN(CC(=O)NC1CCCCC1)C(=O)CCCC(=O)Nc1ccccn1,-,?,-,.,-,.
O=C(Nc1ccc(Cl)c(Cl)c1)c1ccncc1,31,15µM,101,?,-,-
